About 83,000 compounds went through this panel and 20% of them were active in at least one assay; those are over-represented in the sample as a whole.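 48-hour exposure, single concentration, 96-well plates; percent growth endpoint where 0 means no net growth. Active: below 10.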 A number with no mark means an inactive call. Calls of active or inactive are those of the source.
Columns and labels:
Test in all cases: NCI-60 one-dose screen, 48 h (100 = growth as untreated, 0 = no growth, -100 = all killed)
Conditions in all cases: 10 µM unless noted
[1] = system: HCT-15 colon
[2] = system: HT29 colon
[3] = system: SNB-75 CNS
[4] = system: SNB-19 CNS
[5] = system: U251 CNS
[6] = system: PC-3 prostate
[7] = system: SK-MEL-5 melanoma
[8] = system: UACC-62 melanoma
[9] = system: LOX IMVI melanoma
[10] = system: SK-MEL-28 melanoma
[11] = system: SK-MEL-2 melanoma
[12] = system: EKVX NSCLC
[13] = system: SN12C renal
[14] = system: UO-31 renal
[15] = system: TK-10 renal
[16] = system: ACHN renal
[17] = system: CAKI-1 renal
[18] = system: A498 renal
[19] = system: CCRF-CEM leukemia
[20] = system: MOLT-4 leukemia

SMILES	growth [1]	growth [2]	growth [3]	growth [4]	growth [5]	growth [6]	growth [7]	growth [8]	growth [9]	growth [10]	growth [11]	growth [12]	growth [13]	growth [14]	growth [15]	growth [16]	growth [17]	growth [18]	growth [19]	growth [20]
NCCCCn1c(SCCc2c[nH]c3ccccc23)nnc1-c1ccc2ccccc2n1	-1.2% (active)	-45.3% (active)	0.128% (active)	18.6%	-84.8% (active)	2.82% (active)	-99.4% (active)	-88.5% (active)	-95.6% (active)	-97.4% (active)	-73.5% (active)	-0.327% (active)	-14.8% (active)	26.4%	-7.11% (active)	-55.1% (active)	-9.25% (active)	98.5%	-23.3% (active)	-35.4% (active)
COc1ccc(Nc2ncnc3sc4c(c23)CCN(Cc2ccccc2)C4)cc1	74.9%	98.1%	89.2%	90.8%	88.9%	68.8%	70.4%	43.5%	52.2%	99.8%	87.4%	75.8%	85.4%	49%	109%	77%	52%	91.9%	73.5%	62.4%
O=c1ccc(Cn2c(C(F)(F)F)cc3c(Cl)ncnc32)c[nH]1	0.0667% (active)	78.1%	13.1%	47.4%	98.5%	78.4%	6.31% (active)	19.3%	-61.8% (active)	40.8%	-86.2% (active)	95.4%	47.9%	-88.4% (active)	111%	-54.5% (active)	78.1%	136%	11.8%	-26.6% (active)
Nc1cc2ccccc2c(=O)n1NC(=O)c1ccccc1	93.8%	113%	80.3%	93.7%	106%	91.7%	96%	76.5%	88%	98.8%	105%	87.6%	100%	58.3%	127%	93.4%	83.8%	–	98.9%	93.9%
Cc1ccc(N=Nc2c(N)nn3c(-c4cc5ccccc5oc4=O)ccnc23)cc1	40.6%	30.2%	93.7%	32.2%	43%	54.6%	42.4%	82.3%	36%	44.7%	61.5%	49.2%	48.2%	53.8%	57.9%	34.9%	57.1%	150%	70.2%	39%
O=C1CCC(N2C(=O)c3cccc(NCCCCCC(=O)N4CCN(c5ccc6nc7c(nc6c5C(F)(F)F)C(=O)c5ncccc5C7=O)CC4)c3C2=O)C(=O)N1 (centres undefined)	-69.5% (active)	-18.7% (active)	-75.8% (active)	-72.3% (active)	-90.4% (active)	-19.8% (active)	-95.3% (active)	-72.7% (active)	-85.1% (active)	-84.8% (active)	-74.6% (active)	-59.6% (active)	-79.6% (active)	-94.5% (active)	-9.44% (active)	-70.8% (active)	-78.8% (active)	-80.7% (active)	-23.1% (active)	-25.6% (active)
CCOc1ccccc1[C@H]1C(C(=O)c2ccc(Cl)cc2)C2(N[C@@H]1c1ccccc1)C(=O)Nc1ccc(Br)cc12 (some centres undefined)	-5.64% (active)	-62.1% (active)	44.4%	17.1%	0.419% (active)	5.34% (active)	-89.3% (active)	-46.8% (active)	-100% (active)	-23.4% (active)	-66.8% (active)	3.88% (active)	-86.6% (active)	5.4% (active)	27%	1.27% (active)	7.21% (active)	-22.5% (active)	4.88% (active)	-23.2% (active)
O=C(Nc1ccc(-c2ccc3c(c2)NC(=O)/C3=C\c2ccc[nH]2)cc1)Nc1ccc(Cl)c(Cl)c1	41.4%	10.7%	52.1%	67.5%	21.9%	64.7%	74.7%	42.4%	26.2%	64.2%	88.9%	46.5%	68.7%	54.9%	77.6%	53.7%	39.1%	101%	33.1%	33.5%
